Experimental data published in PubChem BioAssay (NCATS).
Inconclusive results are not listed. Values without a mark were called inactive. Calls come from the whole dose curve; as a rule, active = well fitted inhibition curve with a large enough effect; inconclusive = small, poorly fitted or top-dose-only effect; inactive = flat fitted curve, though single readings scatter.

biological target: Calcium and integrin-binding protein 1 (Homo sapiens) (UniProt Q99828); assay: Primary qHTS for Identification of Calcium Integrin Binding Protein 1 (CIB1) Competitor (AID 1508620); settings: CIB1-GST / FITC-alphaIIb peptide fluorescence polarization; series mostly up to 114 µM; activity change, negative = inhibition: at the top concentration; note: top concentration of the series differs between compounds
In short: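 Fluorescence polarization competition: GST-tagged CIB1 (1 uM final) preincubated with compound 15 min at room temperature, then FITC-labelled alphaIIb peptide (100 nM final) added. After 15 min at room temperature, polarization read at Ex 480/Em 540.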
% is set by controls: 0 for no effect and ±100 for the full control effect.

Chain of Calcium and integrin-binding protein 1 (Homo sapiens) (Q99828 whole entry, looked up): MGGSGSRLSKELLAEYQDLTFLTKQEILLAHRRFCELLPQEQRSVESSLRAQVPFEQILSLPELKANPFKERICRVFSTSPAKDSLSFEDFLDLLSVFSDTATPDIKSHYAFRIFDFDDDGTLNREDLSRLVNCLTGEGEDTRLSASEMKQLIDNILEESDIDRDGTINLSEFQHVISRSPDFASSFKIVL

SMILES	activity change, negative = inhibition
COc1ccc(NC(=O)c2cnn3c(-c4ccccc4)cc(C)nc23)cc1	1.5%
O=S(=O)(NC1CCC(CNS(=O)(=O)c2c(F)cccc2F)CC1)c1ccc2c(c1)OCCO2 (configuration not stated)	-2.93%
COc1ccc(NC(=O)c2ccc(-c3nc4ccccc4[nH]3)cc2)cc1OC	6.3%
O=C(Nc1nnc(-c2ccncc2)s1)Nc1ccc(Cl)cc1Cl	6.31%
COc1ccc(-c2csc3ncnc(Sc4nnnn4C)c23)cc1	-1.35%
O=[N+]([O-])c1ccccc1CSc1nc2ncc(Br)cc2[nH]1	1.76%
O=C(COC(=O)CNC(=O)C1CCCCC1)Nc1ccccc1Cl	4.11%
CCNC(=O)c1ccc(-c2ccc3ncnc(NCc4nc(C)cs4)c3c2)o1	-16%
CCn1cnc2c(Nc3ccc(CC(=O)N=C(N)N)cc3)nc(C#N)nc21	2.97%
Oc1ccc(CCc2ccccc2F)c2cccnc12	-6.05%
COc1cc(OC)cc(N2CCN(C(=S)Nc3cc(C)cc(C)n3)CC2)c1	-2.1%
Cc1ccc(-c2ccc(=O)n(CC(=O)N(C)CCN(C)C)n2)cc1	2.97%
COC(=O)c1c(-c2ccccc2)no[n+]1[O-]	-3.76%
N#Cc1nc(Nc2cccc(-c3ccccc3)c2)nc(NC2CCCC2)n1	4.96%
CC(=O)Nc1cccc(S(=O)(=O)N2CCN(S(=O)(=O)c3c(F)cccc3F)CC2)c1	-2.55%
O=C1Cc2cc(S(=O)(=O)N3CCN(c4cccc(C(F)(F)F)c4)CC3)ccc2N1	-1.19% [at 228 µM]
O=c1c2[nH]c3cc(Br)sc3c2cnn1Cc1ccccc1F	0.167%
Cc1ccc(-c2nccc(=O)n2CC(=O)NCCc2ccccc2)cc1	9.6%
CCN(Cc1sccc1C)c1ncnc2ccc(-c3ccc4c(c3)OCO4)cc12	14.2%
CC(C)c1cc(C(C)C)c(S(=O)(=O)Nc2cccc3cccnc23)c(C(C)C)c1	4.04%
O=S1(=O)N=C(Oc2ccccc2C(F)(F)F)c2ccccc21	2.21%
O=C1Nc2ccccc2/C1=C\c1cc(F)c(O)c(F)c1	-4.14%
